Measurements: PubChem BioAssay
The source made the active and inactive calls.

Legend:
[1] = anti-His antibody binders, primary screen, artefact control for SMM control protein annotation, biochemical, small-molecule microarray, 635 nm fluorescence (AID 1128); details: anti-His Alexa647 antibody binding, higher = more signal;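 further: score merges feature fluorescence with signal-to-noise for each printed compound spot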
[2] = tested on: Human papillomavirus type 1a E7 protein (residues 1-88); assay: HPV1a E7 small-molecule binders, primary screen, biochemical, small-molecule microarray, residues 1-88, 635 nm (AID 1129); details: small-molecule microarray binding, fluorescence 635 nm; higher = more signal
[3] = target: Focal adhesion kinase 1 (Homo sapiens) (UniProt Q05397); assay: small-molecule microarray binders of FAK, primary screen, biochemical, 635/667 nm fluorescence, BSA, DTT (AID 1130); details: PTK2 binding, 635 nm fluorescence, higher = more signal;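 further: composite of spot emission at 667 nm and signal to noise over triplicate slides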
Chain of Focal adhesion kinase 1 (Homo sapiens) (Q05397 whole entry, looked up): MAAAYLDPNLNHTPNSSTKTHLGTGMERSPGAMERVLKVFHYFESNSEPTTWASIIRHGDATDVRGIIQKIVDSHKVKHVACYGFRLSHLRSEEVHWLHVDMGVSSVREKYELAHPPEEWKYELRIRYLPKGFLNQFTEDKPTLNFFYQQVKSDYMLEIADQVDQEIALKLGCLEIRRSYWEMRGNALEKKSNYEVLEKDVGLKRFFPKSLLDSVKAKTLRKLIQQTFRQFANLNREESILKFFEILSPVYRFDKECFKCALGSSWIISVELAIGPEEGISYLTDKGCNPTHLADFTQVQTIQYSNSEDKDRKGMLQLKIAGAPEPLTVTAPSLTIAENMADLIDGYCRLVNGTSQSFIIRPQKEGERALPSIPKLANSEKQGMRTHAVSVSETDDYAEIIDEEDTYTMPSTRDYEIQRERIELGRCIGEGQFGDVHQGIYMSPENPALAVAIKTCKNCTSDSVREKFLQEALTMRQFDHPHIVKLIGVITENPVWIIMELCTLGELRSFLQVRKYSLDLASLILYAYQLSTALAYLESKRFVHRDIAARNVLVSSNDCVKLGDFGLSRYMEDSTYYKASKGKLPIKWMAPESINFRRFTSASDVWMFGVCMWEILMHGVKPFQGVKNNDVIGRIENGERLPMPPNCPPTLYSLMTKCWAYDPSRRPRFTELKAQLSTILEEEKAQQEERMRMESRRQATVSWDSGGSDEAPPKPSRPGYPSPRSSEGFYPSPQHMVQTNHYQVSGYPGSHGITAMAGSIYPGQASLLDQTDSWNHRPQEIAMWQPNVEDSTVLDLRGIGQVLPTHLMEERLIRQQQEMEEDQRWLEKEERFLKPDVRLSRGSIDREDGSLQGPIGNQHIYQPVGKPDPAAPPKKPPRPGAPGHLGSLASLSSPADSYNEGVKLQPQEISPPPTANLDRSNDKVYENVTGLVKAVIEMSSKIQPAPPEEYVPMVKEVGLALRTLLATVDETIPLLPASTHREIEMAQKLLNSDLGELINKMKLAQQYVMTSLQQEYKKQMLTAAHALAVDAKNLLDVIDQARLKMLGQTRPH

[4] = tested on: Fibrinogen (Alexa647-labelled); assay: fibrinogen binders on compound microarrays, profiling panel, artefact control for SMM control-protein annotation, biochemical, small-molecule microarray, 635/667 nm fluorescence (AID 1131); details: fibrinogen-A647 binding fluorescence, higher = more signal;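 further: z-score merges 667 nm fluorescence with per-spot signal-to-noise over triplicate slides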
[5] = target: Follistatin (Homo sapiens) (UniProt P19883); assay: follistatin binders on small-molecule microarrays, primary screen, biochemical, small-molecule microarray, 635/667 nm fluorescence (AID 1132); details: FST binding, 635 nm fluorescence, higher = more signal
Chain of Follistatin (Homo sapiens) (P19883 whole entry, looked up): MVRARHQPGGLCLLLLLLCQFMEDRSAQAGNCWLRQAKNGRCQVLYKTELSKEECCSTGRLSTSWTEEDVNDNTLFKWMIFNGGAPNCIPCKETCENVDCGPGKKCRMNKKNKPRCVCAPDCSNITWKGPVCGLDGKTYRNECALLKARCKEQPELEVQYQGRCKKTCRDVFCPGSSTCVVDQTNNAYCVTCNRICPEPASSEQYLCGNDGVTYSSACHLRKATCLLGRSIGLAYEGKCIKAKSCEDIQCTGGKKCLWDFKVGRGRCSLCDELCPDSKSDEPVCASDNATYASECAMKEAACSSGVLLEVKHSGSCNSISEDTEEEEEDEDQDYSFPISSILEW

[6] = target: Fibroblast growth factor 2 (Homo sapiens) (UniProt P09038); assay: FGF2 binders on small-molecule microarrays, primary screen, biochemical, small-molecule microarray, 635/667 nm fluorescence (AID 1133); details: small-molecule microarray binding, FGF2, fluorescence 635/667; higher = more signal
Chain of Fibroblast growth factor 2 (Homo sapiens) (P09038 whole entry, looked up): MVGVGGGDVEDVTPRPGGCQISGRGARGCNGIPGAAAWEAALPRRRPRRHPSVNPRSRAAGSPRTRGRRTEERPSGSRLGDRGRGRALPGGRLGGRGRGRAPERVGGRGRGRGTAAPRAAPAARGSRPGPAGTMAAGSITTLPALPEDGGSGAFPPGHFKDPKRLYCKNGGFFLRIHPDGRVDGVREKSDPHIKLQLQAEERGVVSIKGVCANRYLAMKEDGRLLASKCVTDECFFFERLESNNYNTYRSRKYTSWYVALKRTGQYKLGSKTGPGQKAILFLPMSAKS

[7] = mitochondrial membrane potential change in A549 cells, profiling panel, cell-based, JC-1 fluorescence, basal, 24 h, 100 nL (AID 1138); details: higher = more signal;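 further: A549 lung adenocarcinoma cells under basal conditions with no added stimulus; test concentration not given here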
Lefty1 = Lefty1 binders on small-molecule microarrays, primary screen, biochemical, small-molecule microarray, 635/667 nm fluorescence (AID 1139); details: small-molecule microarray binding, fluorescence 635/667; higher = more signal
[8] = tested on: wheat germ agglutinin (Triticum aestivum), Alexa647-labelled; assay: wheat germ agglutinin binders on compound microarrays, profiling panel, artefact control for SMM control-protein annotation, biochemical, small-molecule microarray, 635/667 nm fluorescence (AID 1140); details: WGA-A647 binding, 635 nm fluorescence, higher = more signal;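 further: score merges 667 nm feature emission with signal to noise over triplicate slides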
[9] = target: Luciferin 4-monooxygenase (Photinus pyralis) (UniProt P08659); assay: firefly luciferase enzyme inhibitors, primary screen, biochemical, luminescence, purified enzyme, 2006 set (AID 1141); details: SteadyGlo luminescence, 30 min, higher = more signal, called active from +8 up or from −8 down;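 further: cell-free assay with purified firefly luciferase at 100 ng per well in PBS; test concentration not given here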
Chain of Luciferin 4-monooxygenase (Photinus pyralis) (P08659 whole entry, looked up): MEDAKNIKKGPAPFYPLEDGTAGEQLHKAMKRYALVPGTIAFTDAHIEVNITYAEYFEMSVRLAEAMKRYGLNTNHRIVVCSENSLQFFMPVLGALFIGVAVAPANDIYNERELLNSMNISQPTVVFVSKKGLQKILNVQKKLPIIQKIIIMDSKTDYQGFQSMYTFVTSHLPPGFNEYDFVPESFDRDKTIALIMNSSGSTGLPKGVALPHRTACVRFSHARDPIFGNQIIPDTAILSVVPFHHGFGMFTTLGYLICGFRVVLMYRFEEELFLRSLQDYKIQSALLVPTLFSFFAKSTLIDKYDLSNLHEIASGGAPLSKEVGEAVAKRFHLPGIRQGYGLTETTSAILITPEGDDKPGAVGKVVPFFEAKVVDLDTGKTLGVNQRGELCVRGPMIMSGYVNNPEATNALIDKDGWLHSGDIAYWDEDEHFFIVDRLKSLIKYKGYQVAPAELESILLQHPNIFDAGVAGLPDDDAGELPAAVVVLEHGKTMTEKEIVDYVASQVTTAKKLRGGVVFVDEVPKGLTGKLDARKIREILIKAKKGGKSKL

Structure (SMILES)	composite z-score [1]	composite z-score [2]	composite z-score [3]	composite z-score [4]	composite z-score [5]	composite z-score [6]	z-score [7]	composite z-score (Lefty1)	composite z-score [8]	z-score [9]
C#C[C@@H](CC)O[Si](C#CCCCC#N)(C(C)C)C(C)C	2.55	0.0253	0.278	-0.014	-0.295	0.895	0.168	0.232	-0.0711	-0.732 (inactive)
O=C1C2C=CC(C(O)c3cc(C(F)(F)F)cc(C(F)(F)F)c3)N(Nc3ccccc3F)C2C(=O)N1c1ccccc1 (stereo not given)	-0.102	1.21	0.76	0.847	0.21	-0.215	-1.58	-0.173	0.416	0.668 (inactive)
COCCOC(=O)N1C(=O)[C@@]2(c3cc(C#CC4=CCCCC4)ccc31)[C@H](C(=O)N1CCCCCCC1)[C@H]1C(=O)O[C@H](c3ccccc3)[C@H](c3ccccc3)N1[C@@H]2c1ccc(OCCO)cc1	0.119	1.13	0.605	0.806	1.23	0.426	-1.22	0.79	0.956	-0.866 (inactive)
CCOC(=O)C1=CC[C@@H](c2ccccc2)N(S(=O)(=O)c2ccc(C)cc2)[C@H]1c1cccc(OC)c1	0.741	1.15	-0.0106	0.669	0.76	0.356	1.96	-0.245	0.773	1.56 (inactive)
COC(=O)[C@@]1(Cc2ccc(OC)cc2)[C@H]2c3cc(C(=O)N4CCCC4)n(Cc4ccc(OC(F)(F)F)cc4)c3C[C@H]2CN1C(=O)c1ccccc1	1.36	-0.376	-0.438	1	0.451	-0.702	0.691	-0.683	1.09	2.03 (inactive)
CC(C)(C)OC(=O)CC[C@]1(C(=O)N2CCCCC2)COC(c2ccc(OCCCO)cc2)=N1	2.11	1.23	0.857	1	0.778	-0.0857	-0.29	0.197	1.12	-0.3 (inactive)
CO[C@H]1O[C@H](CO)[C@@H](OC(=O)Nc2cccc(F)c2)[C@H](OC(=O)Nc2ccccc2-c2ccccc2)[C@H]1OC(=O)Nc1ccccc1-c1ccccc1	2.69	1.28	0.55	0.986	1.32	1.5	-0.498	1.14	0.474	0.372 (inactive)
CC(C)=CCCC(C)=CC(O)C1C=CC2C(=O)N(c3ccccc3)C(=O)C2N1Nc1ccccc1F (stereo not given)	1.55	1.03	0.789	0.988	0.462	-0.617	-0.4	0.278	0.327	2 (inactive)
C=C(C)C1CCC(C(O)C2C=CC3C(=O)N(C)C(=O)C3N2Nc2cc(OC)c(OC)c(OC)c2)CC1 (stereo not given)	1.23	1.24	0.573	0.723	1.31	0.425	0.444	0.677	0.504	-1.07 (inactive)
CC1(C)C(=O)C(c2ccccc2)=C2CN3C(=O)N(CCc4ccccc4)C(=O)C3(Cc3ccc(F)cc3)C=C21 (stereo not given)	1.47	0.324	-0.104	-0.402	0.0178	-0.979	-0.593	-0.784	0.432	0.907 (inactive)
CC(C)C(CO)N1C(=O)[C@@H]2[C@H]3C(=O)OCC=C[C@H]3OC23C=CCN(C(C)(C)C)C(=O)[C@@H]13 (stereo not given in full)	-0.54	-1.09	-0.513	-0.0751	0.277	-0.405	-1.76	0.503	-0.0676	-0.159 (inactive)
COc1ccc(NC(=O)O[C@H]2[C@@H]3OC(=O)[C@H](Cc4cccc(Br)c4)C/C=C/C[C@@H](Cc4cccc(Br)c4)C(=O)O[C@H]3[C@@H](OC)O[C@@H]2CO)cc1	0.66	0.632	1.73	0.145	0.358	0.293	1.69	1.16	0.464	-1.29 (inactive)
Cc1ccc(S[C@]2(C(=O)NCC(C)C)CC(=O)N(C3Cc4ccccc4C3)[C@@H]2c2ccc(CO)cc2I)cc1	-0.258	0.27	-0.199	-1.13	-0.615	-1.02	-0.244	-1.38	-0.463	-0.063 (inactive)
CCOC(=O)C[C@H]1[C@H](OC(=O)c2ccc(C(=O)c3ccccc3)cc2)[C@@H](NC(=O)CC(C)C)c2cc(OCCCO)ccc2N1C(=O)Cc1ccc(OC)cc1	0.201	0.766	0.721	0.286	0.264	0.194	0.911	-0.215	0.675	-0.563 (inactive)
C[C@]1(C(=O)NCCN2CCOCC2)c2ccccc2C(=O)N(Cc2cc(F)cc(C(F)(F)F)c2)[C@H]1c1ccc(CO)cc1	3.12	0.917	0.746	0.91	0.89	-0.0787	0.815	0.443	0.294	1.05 (inactive)
COc1ccc([Si](C)(C)[C@H]2[C@H](CCO)O[C@@]3(C(=O)N(Cc4ccc(N5C(=O)c6ccccc6Oc6ccccc65)cc4)c4ccccc43)[C@@H]2C)cc1	-0.486	-0.76	-0.266	0.348	-1.14	-0.968	1.26	-0.865	0.0124	-0.652 (inactive)
